# Assays:
# [1] = target: Sphingosine kinase 1 (Homo sapiens) (UniProt Q9NYA1); conditions: at 1 µM;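 further: mean SPHK1 inhibition value reported from the GSK PKIS kinase panel screen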
# [2] = target: T1, Sphingosine kinase 2 (Homo sapiens) (UniProt Q9NRA0); conditions: at 0.1 µM
# T1 sequence (whole entry): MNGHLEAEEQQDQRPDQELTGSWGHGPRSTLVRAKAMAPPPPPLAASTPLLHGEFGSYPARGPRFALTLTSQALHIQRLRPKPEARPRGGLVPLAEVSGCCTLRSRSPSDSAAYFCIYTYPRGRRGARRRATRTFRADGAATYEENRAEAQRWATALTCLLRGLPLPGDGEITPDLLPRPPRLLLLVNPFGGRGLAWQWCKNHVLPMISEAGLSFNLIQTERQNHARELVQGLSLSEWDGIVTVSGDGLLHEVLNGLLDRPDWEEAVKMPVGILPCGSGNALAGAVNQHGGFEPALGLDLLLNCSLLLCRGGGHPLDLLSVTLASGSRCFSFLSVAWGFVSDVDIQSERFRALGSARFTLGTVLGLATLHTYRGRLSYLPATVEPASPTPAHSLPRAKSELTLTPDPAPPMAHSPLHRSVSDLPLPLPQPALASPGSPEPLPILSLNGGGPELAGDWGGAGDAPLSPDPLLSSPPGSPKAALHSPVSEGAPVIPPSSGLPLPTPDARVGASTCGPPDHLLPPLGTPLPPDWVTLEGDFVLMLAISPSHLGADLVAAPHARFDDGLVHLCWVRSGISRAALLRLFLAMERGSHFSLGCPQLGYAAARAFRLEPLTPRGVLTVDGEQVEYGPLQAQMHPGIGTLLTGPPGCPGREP
# [3] = target: T1, Sphingosine kinase 2 (Homo sapiens); conditions: at 1 µM
# [4] = target: Casein kinase II subunit alpha (Homo sapiens) (UniProt P68400); conditions: at 1 µM;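 further: reported value is the mean CK2 inhibition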
# Casein kinase II subunit alpha (Homo sapiens), sequence (P68400 whole entry, looked up): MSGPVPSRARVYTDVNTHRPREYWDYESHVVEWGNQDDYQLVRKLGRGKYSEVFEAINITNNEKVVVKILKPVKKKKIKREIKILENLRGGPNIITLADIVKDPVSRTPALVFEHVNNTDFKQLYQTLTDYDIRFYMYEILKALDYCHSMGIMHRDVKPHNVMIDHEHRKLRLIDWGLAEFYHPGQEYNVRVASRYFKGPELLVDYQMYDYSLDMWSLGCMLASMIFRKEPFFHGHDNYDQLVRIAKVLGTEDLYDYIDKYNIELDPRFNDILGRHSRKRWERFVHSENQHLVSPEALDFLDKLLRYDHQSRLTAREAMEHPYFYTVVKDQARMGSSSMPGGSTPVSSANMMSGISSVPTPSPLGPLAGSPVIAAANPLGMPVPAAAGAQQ
# [5] = target: T2, Inhibitor of nuclear factor kappa-B kinase subunit alpha (Homo sapiens) (UniProt O15111); conditions: at 0.1 µM
# T2 sequence (whole entry): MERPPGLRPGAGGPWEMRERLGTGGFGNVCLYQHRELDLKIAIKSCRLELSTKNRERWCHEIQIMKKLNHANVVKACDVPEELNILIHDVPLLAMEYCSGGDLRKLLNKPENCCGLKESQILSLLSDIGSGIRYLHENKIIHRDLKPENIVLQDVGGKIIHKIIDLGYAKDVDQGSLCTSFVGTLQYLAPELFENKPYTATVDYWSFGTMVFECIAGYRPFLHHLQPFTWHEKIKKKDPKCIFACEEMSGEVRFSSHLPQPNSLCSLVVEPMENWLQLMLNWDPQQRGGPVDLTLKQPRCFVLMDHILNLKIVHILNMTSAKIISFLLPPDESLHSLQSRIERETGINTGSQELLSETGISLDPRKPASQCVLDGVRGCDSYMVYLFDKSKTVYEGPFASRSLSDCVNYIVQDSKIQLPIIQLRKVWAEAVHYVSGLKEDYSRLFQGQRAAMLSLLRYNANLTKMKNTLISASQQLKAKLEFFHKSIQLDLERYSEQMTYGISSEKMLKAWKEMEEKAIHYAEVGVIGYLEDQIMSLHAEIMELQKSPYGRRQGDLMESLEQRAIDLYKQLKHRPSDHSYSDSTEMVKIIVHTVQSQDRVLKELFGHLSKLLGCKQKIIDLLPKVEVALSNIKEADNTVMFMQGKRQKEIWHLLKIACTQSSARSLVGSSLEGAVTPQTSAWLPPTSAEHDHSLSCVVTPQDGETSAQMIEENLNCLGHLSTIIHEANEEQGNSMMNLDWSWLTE
# [6] = target: T2, Inhibitor of nuclear factor kappa-B kinase subunit alpha (Homo sapiens); conditions: at 1 µM
# [7] = target: T3, Inhibitor of nuclear factor kappa-B kinase subunit beta (Homo sapiens) (UniProt O14920); conditions: at 0.1 µM
# T3 sequence (whole entry): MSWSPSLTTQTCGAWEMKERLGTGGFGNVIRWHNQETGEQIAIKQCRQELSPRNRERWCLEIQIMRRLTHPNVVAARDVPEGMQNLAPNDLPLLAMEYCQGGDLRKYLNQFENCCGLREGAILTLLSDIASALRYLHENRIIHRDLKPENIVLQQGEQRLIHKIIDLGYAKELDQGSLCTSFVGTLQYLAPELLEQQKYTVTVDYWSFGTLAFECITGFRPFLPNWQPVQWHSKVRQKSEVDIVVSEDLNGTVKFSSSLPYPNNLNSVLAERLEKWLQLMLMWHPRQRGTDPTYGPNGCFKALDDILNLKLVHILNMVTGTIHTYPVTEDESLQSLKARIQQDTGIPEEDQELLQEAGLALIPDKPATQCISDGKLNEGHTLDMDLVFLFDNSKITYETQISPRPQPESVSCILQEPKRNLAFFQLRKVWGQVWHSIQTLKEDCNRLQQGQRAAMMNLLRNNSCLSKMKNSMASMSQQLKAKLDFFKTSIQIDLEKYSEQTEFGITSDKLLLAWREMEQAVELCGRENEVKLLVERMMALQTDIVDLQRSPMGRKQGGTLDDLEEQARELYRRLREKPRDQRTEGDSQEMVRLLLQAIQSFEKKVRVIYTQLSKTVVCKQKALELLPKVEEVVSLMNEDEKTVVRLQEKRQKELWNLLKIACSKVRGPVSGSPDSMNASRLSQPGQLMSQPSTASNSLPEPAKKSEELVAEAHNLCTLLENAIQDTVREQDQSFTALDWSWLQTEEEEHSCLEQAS
# [8] = target: T3, Inhibitor of nuclear factor kappa-B kinase subunit beta (Homo sapiens); conditions: at 1 µM
# [9] = target: T4, Inhibitor of nuclear factor kappa-B kinase subunit epsilon (Homo sapiens) (UniProt Q14164); conditions: at 0.1 µM
# T4 sequence (whole entry): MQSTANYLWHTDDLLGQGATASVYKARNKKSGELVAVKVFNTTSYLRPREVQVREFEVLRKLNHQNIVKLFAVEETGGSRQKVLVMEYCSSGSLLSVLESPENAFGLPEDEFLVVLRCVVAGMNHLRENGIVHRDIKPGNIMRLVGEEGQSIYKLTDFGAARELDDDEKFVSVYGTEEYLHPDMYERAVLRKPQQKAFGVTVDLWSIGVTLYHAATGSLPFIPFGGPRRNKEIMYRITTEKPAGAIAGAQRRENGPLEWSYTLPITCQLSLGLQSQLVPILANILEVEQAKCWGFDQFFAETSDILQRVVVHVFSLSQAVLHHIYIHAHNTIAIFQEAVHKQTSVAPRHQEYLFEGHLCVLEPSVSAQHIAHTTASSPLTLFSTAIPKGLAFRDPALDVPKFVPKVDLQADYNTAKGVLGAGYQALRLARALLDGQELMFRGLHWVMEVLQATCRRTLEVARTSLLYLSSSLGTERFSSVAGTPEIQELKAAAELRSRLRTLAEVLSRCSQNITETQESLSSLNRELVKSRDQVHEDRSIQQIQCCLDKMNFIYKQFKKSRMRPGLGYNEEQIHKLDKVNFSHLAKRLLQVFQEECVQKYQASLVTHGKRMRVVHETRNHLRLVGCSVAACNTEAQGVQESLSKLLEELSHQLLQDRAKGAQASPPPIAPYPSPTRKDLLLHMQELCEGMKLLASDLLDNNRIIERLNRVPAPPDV
# [10] = target: T4, Inhibitor of nuclear factor kappa-B kinase subunit epsilon (Homo sapiens); conditions: at 1 µM
# [11] = target: T5, Serine/threonine-protein kinase Nek1 (Homo sapiens) (UniProt Q96PY6); conditions: at 0.1 µM
# T5 sequence (whole entry): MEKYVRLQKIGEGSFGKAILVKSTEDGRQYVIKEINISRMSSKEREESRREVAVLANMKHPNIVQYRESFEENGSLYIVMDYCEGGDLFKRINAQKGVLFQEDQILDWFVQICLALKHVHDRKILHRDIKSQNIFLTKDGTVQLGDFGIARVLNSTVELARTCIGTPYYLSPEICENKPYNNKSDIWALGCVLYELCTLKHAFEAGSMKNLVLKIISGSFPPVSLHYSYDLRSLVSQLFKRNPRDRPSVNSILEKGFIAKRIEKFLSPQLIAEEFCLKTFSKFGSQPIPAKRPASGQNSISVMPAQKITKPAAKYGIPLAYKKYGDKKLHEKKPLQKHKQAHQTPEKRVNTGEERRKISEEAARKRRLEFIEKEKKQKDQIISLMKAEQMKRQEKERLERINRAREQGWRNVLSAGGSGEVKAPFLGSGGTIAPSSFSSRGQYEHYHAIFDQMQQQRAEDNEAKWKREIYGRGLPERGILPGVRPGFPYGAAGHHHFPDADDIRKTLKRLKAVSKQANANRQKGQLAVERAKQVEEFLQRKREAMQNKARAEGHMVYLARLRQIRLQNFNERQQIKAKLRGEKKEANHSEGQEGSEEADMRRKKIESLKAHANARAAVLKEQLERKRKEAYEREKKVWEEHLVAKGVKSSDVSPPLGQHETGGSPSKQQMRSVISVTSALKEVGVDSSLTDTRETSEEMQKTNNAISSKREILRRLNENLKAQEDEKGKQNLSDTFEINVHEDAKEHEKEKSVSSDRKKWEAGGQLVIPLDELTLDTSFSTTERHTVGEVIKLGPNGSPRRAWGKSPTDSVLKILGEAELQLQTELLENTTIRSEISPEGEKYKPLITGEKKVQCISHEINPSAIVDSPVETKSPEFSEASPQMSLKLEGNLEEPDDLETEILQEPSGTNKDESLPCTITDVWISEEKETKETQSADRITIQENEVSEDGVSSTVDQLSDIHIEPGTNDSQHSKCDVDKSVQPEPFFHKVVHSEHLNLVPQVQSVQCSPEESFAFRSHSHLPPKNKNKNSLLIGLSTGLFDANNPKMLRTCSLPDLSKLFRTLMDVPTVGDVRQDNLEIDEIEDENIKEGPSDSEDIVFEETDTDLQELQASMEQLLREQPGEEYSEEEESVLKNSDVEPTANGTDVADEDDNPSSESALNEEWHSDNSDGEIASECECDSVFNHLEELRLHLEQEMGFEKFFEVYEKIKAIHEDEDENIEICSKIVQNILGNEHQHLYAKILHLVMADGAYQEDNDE
# [12] = target: T5, Serine/threonine-protein kinase Nek1 (Homo sapiens); conditions: at 1 µM
# [13] = target: T6, Serine/threonine-protein kinase Nek2 (Homo sapiens) (UniProt P51955); conditions: at 0.1 µM
# T6 sequence (whole entry): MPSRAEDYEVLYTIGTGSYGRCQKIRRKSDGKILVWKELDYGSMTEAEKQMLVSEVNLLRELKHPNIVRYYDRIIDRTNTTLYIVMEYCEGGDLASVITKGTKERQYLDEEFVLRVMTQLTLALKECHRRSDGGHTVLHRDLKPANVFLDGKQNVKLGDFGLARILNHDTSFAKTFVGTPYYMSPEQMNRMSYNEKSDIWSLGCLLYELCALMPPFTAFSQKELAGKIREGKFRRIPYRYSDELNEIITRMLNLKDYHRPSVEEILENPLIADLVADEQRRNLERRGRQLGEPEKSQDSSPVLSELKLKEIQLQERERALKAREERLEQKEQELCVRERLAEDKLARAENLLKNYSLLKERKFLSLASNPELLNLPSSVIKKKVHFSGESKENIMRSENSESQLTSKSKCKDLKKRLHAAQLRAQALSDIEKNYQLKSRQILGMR
# [14] = target: T6, Serine/threonine-protein kinase Nek2 (Homo sapiens); conditions: at 1 µM
# [15] = target: Serine/threonine-protein kinase Nek6 (Homo sapiens) (UniProt Q9HC98); conditions: at 0.1 µM
# Serine/threonine-protein kinase Nek6 (Homo sapiens), sequence (Q9HC98 whole entry): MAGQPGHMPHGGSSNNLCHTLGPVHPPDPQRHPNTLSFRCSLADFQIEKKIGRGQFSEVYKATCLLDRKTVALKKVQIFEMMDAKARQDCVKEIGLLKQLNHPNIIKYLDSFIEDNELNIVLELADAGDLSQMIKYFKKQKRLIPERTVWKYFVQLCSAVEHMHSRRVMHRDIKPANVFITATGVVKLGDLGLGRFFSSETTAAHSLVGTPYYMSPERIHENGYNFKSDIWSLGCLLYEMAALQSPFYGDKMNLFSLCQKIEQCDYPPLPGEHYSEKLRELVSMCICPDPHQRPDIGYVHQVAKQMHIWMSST
# [16] = target: Serine/threonine-protein kinase Nek6 (Homo sapiens) (UniProt Q9HC98); conditions: at 1 µM
# [17] = target: Serine/threonine-protein kinase Nek7 (Homo sapiens) (UniProt Q8TDX7); conditions: at 0.1 µM
# Serine/threonine-protein kinase Nek7 (Homo sapiens), sequence (Q8TDX7 whole entry, looked up): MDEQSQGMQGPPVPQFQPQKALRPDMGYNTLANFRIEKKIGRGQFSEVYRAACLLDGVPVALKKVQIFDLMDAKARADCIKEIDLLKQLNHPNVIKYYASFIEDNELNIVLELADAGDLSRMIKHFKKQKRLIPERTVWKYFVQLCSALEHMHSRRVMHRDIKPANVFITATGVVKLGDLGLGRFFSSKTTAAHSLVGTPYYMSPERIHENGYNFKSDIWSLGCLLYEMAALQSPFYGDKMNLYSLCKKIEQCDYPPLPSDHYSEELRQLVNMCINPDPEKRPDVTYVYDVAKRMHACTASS
# [18] = target: Serine/threonine-protein kinase Nek7 (Homo sapiens) (UniProt Q8TDX7); conditions: at 1 µM
# [19] = target: T7, Serine/threonine-protein kinase Nek9 (Homo sapiens) (UniProt Q8TD19); conditions: at 0.1 µM;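 further: reported value is the mean percent inhibition of NEK9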
# T7 sequence (whole entry): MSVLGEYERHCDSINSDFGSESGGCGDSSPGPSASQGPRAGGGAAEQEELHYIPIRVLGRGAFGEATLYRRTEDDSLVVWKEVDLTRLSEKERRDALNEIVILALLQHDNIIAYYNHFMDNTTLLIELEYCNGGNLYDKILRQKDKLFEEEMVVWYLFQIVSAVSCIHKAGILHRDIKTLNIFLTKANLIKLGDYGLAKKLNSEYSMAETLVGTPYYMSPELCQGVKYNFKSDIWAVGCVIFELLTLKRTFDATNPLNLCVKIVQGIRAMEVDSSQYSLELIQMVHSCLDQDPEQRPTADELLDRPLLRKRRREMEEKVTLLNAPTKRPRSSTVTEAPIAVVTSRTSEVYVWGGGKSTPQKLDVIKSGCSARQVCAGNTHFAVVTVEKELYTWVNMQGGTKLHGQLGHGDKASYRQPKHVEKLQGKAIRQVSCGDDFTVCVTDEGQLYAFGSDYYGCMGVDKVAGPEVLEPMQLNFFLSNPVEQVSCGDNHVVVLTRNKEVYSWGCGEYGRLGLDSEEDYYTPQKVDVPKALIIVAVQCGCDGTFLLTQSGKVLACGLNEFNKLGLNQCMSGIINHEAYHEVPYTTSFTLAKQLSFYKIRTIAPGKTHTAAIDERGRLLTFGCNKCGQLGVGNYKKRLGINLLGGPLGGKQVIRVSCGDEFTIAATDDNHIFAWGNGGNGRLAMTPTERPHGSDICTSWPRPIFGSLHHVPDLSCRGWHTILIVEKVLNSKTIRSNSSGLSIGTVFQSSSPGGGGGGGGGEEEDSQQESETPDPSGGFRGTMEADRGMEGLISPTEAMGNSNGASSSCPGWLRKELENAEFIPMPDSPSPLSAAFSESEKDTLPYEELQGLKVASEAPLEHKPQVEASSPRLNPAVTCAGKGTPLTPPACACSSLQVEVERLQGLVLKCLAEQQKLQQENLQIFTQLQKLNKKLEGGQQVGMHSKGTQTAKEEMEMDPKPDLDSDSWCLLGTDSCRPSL
# Sphingosine kinase 1 (Homo sapiens), sequence (Q9NYA1 whole entry): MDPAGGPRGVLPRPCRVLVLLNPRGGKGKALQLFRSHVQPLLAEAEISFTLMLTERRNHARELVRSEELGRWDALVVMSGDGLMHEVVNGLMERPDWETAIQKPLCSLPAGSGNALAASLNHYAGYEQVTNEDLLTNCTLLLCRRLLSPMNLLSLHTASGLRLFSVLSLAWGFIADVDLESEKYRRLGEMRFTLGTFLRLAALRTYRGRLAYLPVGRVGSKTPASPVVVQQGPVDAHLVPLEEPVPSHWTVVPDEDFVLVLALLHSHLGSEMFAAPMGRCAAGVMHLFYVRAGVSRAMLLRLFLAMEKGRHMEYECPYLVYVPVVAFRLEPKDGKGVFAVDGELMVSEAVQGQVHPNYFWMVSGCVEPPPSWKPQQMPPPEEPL
compound,measurement,setting,value
CCC(=O)Nc1ccc(C)c(-c2ccc(C(=O)NCC3CC3)cc2)c1,inhibition,[1],0.8%
same,inhibition,[2],-0.3%
same,inhibition,[3],0.9%
same,inhibition,[4],2.11%
same,inhibition,[5],10.5%
same,inhibition,[6],7.65%
same,inhibition,[7],5.07%
same,inhibition,[8],5.57%
same,inhibition,[9],9.75%
same,inhibition,[10],4.21%
same,inhibition,[11],2.34%
same,inhibition,[12],2.64%
same,inhibition,[13],4.55%
same,inhibition,[14],0.77%
same,inhibition,[15],2.45%
same,inhibition,[16],0.12%
same,inhibition,[17],3.13%
same,inhibition,[18],8.32%
same,inhibition,[19],8.46%

# Reference: ChEMBL document CHEMBL1961873, “Compounds: GSK PKIS; Assays: Nanosyn kinase panel” (2012)
